Only some compounds are listed: those with a hit (about 18% of all), similar ones and a draw of the others.
PLK1 PBD inh = qHTS for Inhibitors of PLK1-PDB (polo-like kinase 1 - polo-box domain): Primary Screen; Serine/threonine-protein kinase PLK1 (Homo sapiens), P53350; Plk1 PBD binding of FITC phosphopeptide, fluorescence polarization; Potency, µM, inactives show max response, negative = inhibition, usual class: inhibitors; actives 2.8% (n = 360,000); AID 720504, 2013; further: series mostly up to about 57 µM; nearly all actives have a fitted effect of over 65% in size
Target sequence (P53350 whole entry, looked up, the tested form may be a part): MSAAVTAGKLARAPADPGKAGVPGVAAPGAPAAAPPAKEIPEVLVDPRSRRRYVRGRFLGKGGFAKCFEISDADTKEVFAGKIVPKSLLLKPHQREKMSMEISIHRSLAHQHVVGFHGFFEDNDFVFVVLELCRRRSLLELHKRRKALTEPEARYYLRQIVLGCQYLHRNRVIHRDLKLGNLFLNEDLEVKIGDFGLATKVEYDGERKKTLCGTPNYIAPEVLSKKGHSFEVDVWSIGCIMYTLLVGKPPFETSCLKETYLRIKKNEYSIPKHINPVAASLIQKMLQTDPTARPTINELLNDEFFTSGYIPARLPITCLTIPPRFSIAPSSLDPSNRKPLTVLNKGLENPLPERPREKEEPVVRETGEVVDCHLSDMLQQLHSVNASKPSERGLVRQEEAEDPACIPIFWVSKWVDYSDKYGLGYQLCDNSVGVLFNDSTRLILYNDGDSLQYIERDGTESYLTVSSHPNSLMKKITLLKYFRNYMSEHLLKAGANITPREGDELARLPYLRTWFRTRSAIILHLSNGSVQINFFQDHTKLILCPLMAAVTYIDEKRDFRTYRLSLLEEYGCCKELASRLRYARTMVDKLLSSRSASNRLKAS
VDR inh = Inhibitors of the vitamin D receptor (VDR): qHTS | Vitamin D3 receptor (Homo sapiens), P11473 | VDR-SRC2-3 peptide fluorescence polarization, 2 h | Potency, µM, inactives show max response, negative = inhibition, most hits filed as inhibitors | actives 0.93% (n = 400,000)
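The screen uses fluorescence polarization to detect compounds that interfere with recruitment of the SRC2-3 coactivator peptide to VDR; plates are read after 2 h at room temperature.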
KAT2A inh = qHTS Assay for Inhibitors of GCN5L2; Histone acetyltransferase KAT2A (Homo sapiens), Q92830; GCN5L2 HAT assay, ThioGlo1 CoA-SH fluorescence; Potency, µM (highest dose often 58.9 µM), for the others: at the top dose activity change, negative = inhibition, actives largely listed as inhibitors; actives 0.21% (n = 390,000); AID 504327, 2011
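Preincubate 20nM GCN5L2 with compound 15 min, RT → add 50uM ThioGlo1 + 75uM H3(1-25) + 70uM acetyl-CoA → read fluorescence 0 and 20 min. Primary qHTS; fluorescent artifacts likely.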
DT40 TDP1 CPT = qHTS for Inhibitors of human tyrosyl-DNA phosphodiesterase 1 (TDP1): qHTS in cells in presence of CPT; Potency, µM (highest dose often 46.2 µM), inactives show top-dose activity change, negative = growth inhibition, most hits filed as inhibitors; actives 12% (n = 420,000); AID 686979, 2013; chicken DT40 Tdp1-/-;hTDP1 cells + 20 nM CPT, ATP luminescence, 48 h; further: nearly all actives have a fitted effect of over 55% in size
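Chicken DT40 Tdp1-/- cells stably complemented with human TDP1 were seeded at 400 cells/well in medium containing 20 nM camptothecin, exposed to pin-transferred compounds, and grown at 37 °C for at least 48 hr. Viability was read as ATP luminescence.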
TDP1 inh = qHTS Assay for Inhibitors of Tyrosyl-DNA Phosphodiesterase (TDP1); Tyrosyl-DNA phosphodiesterase 1 (Homo sapiens), Q9NUW8; recombinant TDP1, AlphaScreen DNA substrate cleavage; Potency, µM (series often up to 130 µM), without a hit: at the highest dose activity change, negative = inhibition, most hits filed as inhibitors; actives 0.28% (n = 350,000); further: nearly all actives have a fitted effect of over 40% in size
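Recombinant E. coli-expressed Tdp1 (1 nM) preincubated with compound 15 min at RT, then 5'-biotin/3'-phosphotyrosine-FITC DNA substrate (15 nM) added for 5 min. AlphaScreen beads (10 ug/ml) added, 10 min RT; tyrosine-FITC cleavage read as signal loss.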
TDP1 cell noCPT = qHTS for Inhibitors of human tyrosyl-DNA phosphodiesterase 1 (TDP1): qHTS in cells in absence of CPT; AID 686978, 2013; DT40 Tdp1-/- hTDP1 cells, no CPT, ATP luminescence, 48 h; actives 15% (n = 420,000); Potency, µM (doses to about 46.2 µM), without a hit: at the top dose activity change, negative = growth inhibition, actives largely listed as inhibitors; further: nearly all actives have a fitted effect of over 55% in size
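Growth of hTDP1-complemented DT40 Tdp1-knockout cells is measured by ATP luminescence after at least 48 hr compound exposure at 37 °C, with DMSO substituting for the 20 nM CPT used in the parallel screen.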
* marks the source's active call; other numbers are inactive results; ? = inconclusive; . = no result given; [ ] = another dose, or the depositor's remark. The call rests on the fitted dose curve; in most records, active means well fitted curve in the direction sought with a large enough effect; inconclusive means small, poorly fitted or top-dose-only effect, or another doubt; inactive means no such curve, though single readings can be large; an effect the other way counts as inactive or inconclusive. On the % scale 0 is the no-effect control and ±100 the full control effect; potency means the concentration at half of the fitted maximal effect.

SMILES	PLK1 PBD inh	VDR inh	KAT2A inh	DT40 TDP1 CPT	TDP1 inh	TDP1 cell noCPT
COc1cc2c(cc1OC)C(COc1ccc3c(C)cc(=O)oc3c1)N(C(=O)c1ccc(Cl)cc1)CC2 (stereo not given)	.	13%	-3%	?	0%	?
C/C(=N\NC(=S)NC1CCCCC1)c1ccc(C#N)cc1	-3%	1%	-4%	?	2%	?
CCC(C)(O)c1[nH]c2ccc(C(=O)OC)cc2c1C (stereo not given)	-3%	-3%	-24%	-7%	.	-19%
Cc1nc2ccc(NC(=O)c3oc4ccc(F)cc4c3C)cc2s1	-7%	-4%	-4%	-5%	0%	9%
COc1cccc(NC(=O)CN2CCN(S(=O)(=O)c3ccc(C(C)C)cc3)CC2)c1	30µM*	-1%	?	?	3%	?
CN1C(=O)c2ccccc2Sc2ccc(NC(=O)c3ccc(C#N)cc3)cc21	.	4%	-7%	?	7%	?
Cc1ccccc1-n1cnc2c(sc3nc(N4CCOCC4)c4c(c32)CCCC4)c1=O	-7%	-12%	-16%	18µM*	-5%	15µM*
COc1cc(-c2coc3c(C(=O)NCc4ccc(C(F)(F)F)cc4)cccc23)ccc1O	-9%	.	.	15µM*	.	21µM*
CCOc1ccccc1N1CCN(C(=O)c2cc3c(C)cc(C)cc3[nH]2)CC1	-10%	35%	-14%	?	.	23µM*
CC(NC(=S)Nc1ccc(S(=O)(=O)N2CCOCC2)cc1)C1CC2CCC1C2 (stereo not given)	-12%	6%	-13%	?	1%	29µM*
CCOc1ccc(OCCC(=O)N(CCC2=CCCCC2)c2c(N)n(Cc3ccccc3)c(=O)[nH]c2=O)cc1	-8%	2%	-1%	16µM*	4%	?
Cc1csc(=O)n1CCC(=O)OCC(=O)c1ccc(Br)cc1	-7%	13%	-4%	-17%	4%	-8%
Cc1cccc(N2CCN(C(=O)c3ccc(NC4=NC5CS(=O)(=O)CC5S4)cc3)CC2C)c1 (stereo not given)	24µM*	-29%	-2%	?	5%	-23%
CCOC(=O)c1c(Nc2ccccc2)nnc(-c2ccccc2)c1-c1ccccc1	.	-15%	-2%	?	.	?
COc1ccc(C(=O)NCCCN2CCN(CCCNC(=O)c3ccc(OC)c(OC)c3)CC2)cc1OC	-13%	-11%	4%	23%	1%	-20%
CCc1ccc(CNC(=O)C2CCN(C(=O)c3ccc(-n4ccc5ccccc54)s3)CC2)cc1	.	8%	-1%	?	0%	?
OC[C@@H]1CN(Cc2ccc3c(c2)OCO3)C[C@H](n2cnc3c(NC4CCC4)ncnc32)O1	-1%	.	.	?	.	?
C[C@H]1CN=C(Nc2ccccc2)N1CC1CCCCCC1	-8%	-3%	-4%	18µM*	.	13µM*
COc1ccccc1OCC(=O)NCCSCc1ccccc1Cl	27µM*	?	-3%	?	5%	18µM*
Oc1cc(Br)ccc1C=Nc1ccc(N2CCCCC2)cc1	10%	14%	-19%	-26%	4%	17%
CN(CC(=O)Nc1ccccc1C(F)(F)F)C(=O)CCc1nc2sc3c(c2c(=O)[nH]1)CCCC3	3%	-12%	-12%	?	0%	?
Cc1ccc(C)c(-n2cc(-c3ccccc3)nc2SCC(=O)Nc2ccccc2)c1	.	18%	-11%	?	6%	18µM*
COc1ccc(CCC(=O)Nc2cccc(S(=O)(=O)N3CCCCCC3)c2)cc1OC	-11%	?	-9%	?	3%[56.1 µM]	15µM*
COc1ccc(Nc2ncnc3c2nc2n3CCCC2)cc1Cl	.	9%	-12%	?	6%	?
Cc1cc2oc3ccc(NCCCn4ccnc4)cc3c(=O)c2cc1C	45%	-5%	.	?	.	15µM*
SMILES	PLK1 PBD inh	VDR inh	KAT2A inh	DT40 TDP1 CPT	TDP1 inh	TDP1 cell noCPT
CN(CCCN(Cc1ccc(Cl)cc1)c1ccc(Br)cn1)C(=S)NCCCc1cnc[nH]1	.	-11%	.	13µM*	.	?
CCN1CCN(c2cc(C)c3cc(NC(=S)N4CCN(c5ccccc5)CC4)ccc3n2)CC1	3%	-10%	-3%	7.3µM*	3%	10µM*
C=CCc1cc(Cl)ccc1OCCN(C)C	-1%	5%	2%	-9%	-2%	-2%
CCc1ccc(NC(=O)Cn2c(=O)oc3cc(S(=O)(=O)N4CCCCCC4)ccc32)cc1	.	-2%	-30%	12µM*	3%	9.2µM*
COc1ccc(N(C(=O)COc2ccccc2OC)S(=O)(=O)c2ccc(Cl)cc2)cc1	.	-11%	-7%	16µM*	5%[12.3 µM]	23µM*
CN(C(=O)Cn1cnc2onc(-c3ccc(F)cc3)c2c1=O)c1ccccc1Cl	.	12%	0%	21µM*	5%	?
CCn1cc(C(=O)O)c(=O)c2cc(F)c(N/N=C/c3ccccc3[N+](=O)[O-])cc21	-12%	-8%	-2%	4.1µM*	-11%	16µM*
COc1ccc(S(=O)(=O)N(CC(=O)Nc2cc(Cl)ccc2C)Cc2ccccc2)cc1OC	.	-5%	-7%	15µM*	3%[12.3 µM]	?
CC1Cc2ccccc2N1S(=O)(=O)c1cccc(C(=O)NCCCn2ccnc2)c1 (stereo not given)	-24%	16%	0%	?	0%	?
O=C(c1ccc2c(=O)n(CCc3ccccc3)c(=O)[nH]c2c1)N1CCN(c2ccccc2)CC1	-1%	10%	-5%	?	13%	?
Nc1ncnn1Cc1ccccc1	1%	.	.	9%	.	4%
CCc1ccccc1NC(=O)/C(=C/c1ccco1)c1ccccc1	-9%	-1%	?	?	2%	18µM*
COc1ccc(C(OCCN2CCC[C@@H](C(=O)O)C2)(c2ccc(OC)cc2)c2ccc(OC)cc2)cc1	.	2%	-16%	?	-4%[56.1 µM]	?
Cc1cccc(C)c1NC(=O)c1cc(S(=O)(=O)N2CCC3(CC2)OCCO3)ccc1F	3%	.	.	-16%	.	-20%
COc1ccccc1-n1c(=O)[nH]c2c(C(N)=O)nc(CC(C)C)nc21	-3%	-19%	-13%	-23%	0%	-21%
